The test deals with NF-kB p65/p50 heterodimer (Homo sapiens, UniProt Q04206;P19838 Q04206:1-551,P19838:1-433). The test can be described thus: EMSA; Table 3 gives 58 for PO. As to conditions: protein: extract; tags: nuclear extract of LPS-stimulated THP-1 cells; dsDNA, one strand shown. The source says:
The EMSA assay was employed to characterize oligonucleotide decoys for the NF-κB transcription factor. […] Using the above modified oligonucleotides to compete for binding for the above-mentioned NF-κB family members, it was possible to compare the binding affinity of these oligonucleotides against the high affinity radiolabeled probe and each other. This assay has also enabled the design of a decoy which selectively binds particular members of the NF-κB family. By using increasing concentrations of various oligonucleotides, it was observed that, by deleting or changing targeted residues in the binding site, it was possible to specifically decrease the binding of the decoy molecule to p50/p50 homodimers, while retaining the affinity for p65/p50 and cRel/p50 heterodimers.
The NF-κB gel shift assays (EMSA) were performed as follows. A double-stranded oligonucleotide containing a consensus NF-κB binding site (5′ […].GGC 3′) (SEQ ID NO: 26) was end-labeled with γ³²P-ATP using T4 Polynucleotide Kinase (Promega). […] The dried gels were imaged and quantitated using a Typhoon 8600 Phosphorlmager (Amersham) and ImageQuant software. […]
Sequence of NF-kB p65/p50 heterodimer (Q04206 whole entry, chain 1 of 2): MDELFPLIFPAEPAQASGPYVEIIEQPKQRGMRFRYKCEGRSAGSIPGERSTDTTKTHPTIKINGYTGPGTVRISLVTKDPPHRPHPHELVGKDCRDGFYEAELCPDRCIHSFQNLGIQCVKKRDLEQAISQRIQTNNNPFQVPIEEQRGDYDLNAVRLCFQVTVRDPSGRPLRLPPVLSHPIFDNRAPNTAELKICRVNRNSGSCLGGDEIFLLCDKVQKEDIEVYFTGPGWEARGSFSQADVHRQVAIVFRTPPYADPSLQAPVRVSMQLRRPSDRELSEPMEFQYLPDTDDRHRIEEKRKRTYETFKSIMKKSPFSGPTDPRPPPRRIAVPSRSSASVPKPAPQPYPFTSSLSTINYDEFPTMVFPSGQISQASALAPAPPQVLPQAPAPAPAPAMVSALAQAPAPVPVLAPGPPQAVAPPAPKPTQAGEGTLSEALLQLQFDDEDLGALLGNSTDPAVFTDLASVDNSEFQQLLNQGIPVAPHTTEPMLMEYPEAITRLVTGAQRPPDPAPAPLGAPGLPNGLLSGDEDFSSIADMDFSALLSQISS
Sequence of NF-kB p65/p50 heterodimer (P19838 1-433, chain 2 of 2): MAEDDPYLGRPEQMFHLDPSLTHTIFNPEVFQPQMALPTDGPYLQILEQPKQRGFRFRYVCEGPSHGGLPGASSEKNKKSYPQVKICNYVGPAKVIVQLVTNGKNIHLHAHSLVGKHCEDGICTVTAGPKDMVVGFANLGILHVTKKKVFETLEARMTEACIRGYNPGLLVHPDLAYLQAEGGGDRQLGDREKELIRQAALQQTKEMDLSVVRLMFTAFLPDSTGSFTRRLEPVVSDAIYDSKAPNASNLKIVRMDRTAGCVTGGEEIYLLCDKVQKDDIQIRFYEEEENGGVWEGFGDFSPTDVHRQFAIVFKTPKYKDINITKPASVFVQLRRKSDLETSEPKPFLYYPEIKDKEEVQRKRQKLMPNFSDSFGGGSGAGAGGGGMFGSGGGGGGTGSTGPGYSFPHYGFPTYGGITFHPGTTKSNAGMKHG
For the sequence AGTTGAGGACTTTCCAGGC, the IC50 worked out at 62.4 fold molar excess.

These data come from US20060069055, “Delivery of polynucleotides” (published 2006).
